{"source": "the supplement of paper PMC10981050", "note": "Where “and” joins values, the source holds several entries; their conditions need not be identical. Identical values can stand only once. Counter-ions that a name gives are not always drawn."}
{"tested_on": "K562", "experiment": "cell viability relative to vehicle control; higher = less cytotoxic", "settings": "10 µM; SRSF2 genotype: SRSF2 P95H/wt", "how_it_was_run": "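Screening covered the Selleck bioactive, kinase and epigenetic probe libraries, less identity-inconsistent compounds, on CRISPR-edited mutant clones and isogenic wild-type clones of four leukaemia lines. Cells, at 2000 per well in 50 µL medium, received a single 10 µM acoustically dispensed dose. After 48 h the supernatant was removed and CellTiter-Glo luminescence was read. Viability was analysed in Genedata Screener as percent of the on-plate vehicle control.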"}
{"smiles": "CCN(CCCc1ccccc1)CCCc1ccccc1", "note": "[Alverine Citrate]", "cell viability": "75.1% and 81.5%"}
{"smiles": "CC(=O)OCC(=O)[C@@]12N=C(C)O[C@@H]1C[C@H]1[C@@H]3CCC4=CC(=O)C=C[C@]4(C)[C@H]3[C@@H](O)C[C@@]12C", "note": "[Deflazacort (Calcort)]", "cell viability": "98.4% and 102%"}
{"smiles": "CS(=O)(=O)Nc1ccc([N+](=O)[O-])cc1OC1CCCCC1", "cell viability": "99.4% and 103%"}
{"smiles": "O=C(/C=C/c1ccc(O)c(O)c1)O[C@@H]1C[C@](O)(C(=O)O)C[C@@H](O)[C@H]1O", "note": "[Chlorogenic acid]", "cell viability": "102% and 109%"}
{"smiles": "Nc1ncnc2c1ncn2C1OC(COP(=O)(O)OP(=O)(O)O)C(O)C1O", "note": "(configuration not stated)", "cell viability": "111% and 110%"}
{"smiles": "C[C@@H]1Cc2c([nH]c3ccccc23)[C@@H](c2c(F)cc(/C=C/C(=O)O)cc2F)N1CC(C)(C)F", "cell viability": "106% and 105%"}
{"smiles": "O=C(c1ccccc1)c1ccc2nc(NC(=O)c3csc(C4CCN(c5ncnc6ccsc56)CC4)n3)[nH]c2c1", "cell viability": "45.4% and 37.5%"}
{"smiles": "CC(C)NCC(O)c1ccc(O)c(O)c1", "note": "(configuration not stated) [Isoprenaline hydrochloride]", "cell viability": "92.4% and 104%"}
{"smiles": "O=C(Nc1ccc(Br)cc1)c1c(O)cccc1O", "note": "[Resorantel]", "cell viability": "17.7% and 15.3%"}
{"smiles": "Nc1ccn([C@@H]2O[C@H](CO)[C@@H](O)[C@H]2O)c(=O)n1", "note": "[Cytidine]", "cell viability": "101% and 86.3%"}
{"smiles": "O=C1[C@H]2CCCC[C@H]2C(=O)N1CCCCN1CCN(c2nsc3ccccc23)CC1", "note": "[Perospirone hydrochloride]", "cell viability": "70.2% and 74%"}
{"smiles": "COc1cc(C(=O)NS(=O)(=O)c2ccccc2C)ccc1Cc1cn(C)c2ccc(NC(=O)OC3CCCC3)cc12", "note": "[Zafirlukast (Accolate)]", "cell viability": "97.3% and 96.5%"}
